The results in this text go back to PubChem BioAssay AID743150 (Broad Institute, 2013).

Results with a measured potency or affinity are listed apart. Activity calls are given as the source filed them. The rule behind the calls is not given here.

The nature of this experiment: cytotoxicity in OVCAR4 cells, dose response, cytotoxicity control for PAX8 inhibitor project, cell-based, plate reader, dry powder, SA11 (AID 743150). As to conditions: series mostly up to 35 µM.
For `CCCC#Cc1ccc([C@@H]2[C@@H](C#N)N(C(=O)C3CCCCC3)[C@H]2CO)cc1`, the result was inactive.

As for `O=C(C[C@H]1CC[C@H]2[C@@H](COC[C@@H](O)CN2S(=O)(=O)c2cccc(Cl)c2)O1)Nc1ccc(-c2ccccc2)cc1`, the result was inactive.

`CCc1ccc(/C=C2\SC(=S)N(CCCC(=O)N(CCO)c3ccccc3)C2=O)cc1`: the outcome was inactive.

Turning to `O=C(Nc1ccc(OCC(F)(F)C(F)F)c(C(F)(F)F)c1)c1ccccc1O`, the compound was classed as inactive.

For `C[C@H](CO)N1C[C@H](C)[C@@H](CN(C)S(=O)(=O)c2ccc(Cl)cc2)OCCCC[C@H](C)Oc2ccc(NS(=O)(=O)c3ccccc3)cc2C1=O`, the outcome was inactive.

Take `COC(=O)[C@@]1(CCS(=O)(=O)c2ccccc2)N=C(c2ccc(OCCCO)cc2)O[C@H]1c1ccccc1`: the compound was classed as inactive.

On to `COCC(=O)N1[C@H](CO)[C@H](c2ccc(-c3cccnc3)cc2)[C@@H]1C#N`, for which the outcome was inactive.

For the compound `CC1(C)CC(=O)c2sc(NC(=O)CCS(=O)(=O)c3ccccc3)nc2C1`, the outcome was inactive.

For `CCCC#Cc1ccc([C@@H]2[C@@H](C#N)N(S(=O)(=O)c3cccc(F)c3)[C@H]2CO)cc1`, the compound was called inactive.

Consider `C[C@@H]1CN([C@H](C)CO)C(=O)CCCn2nncc2CO[C@H]1CN(C)Cc1ccc(Oc2ccccc2)cc1`, for which the compound was classed as inactive.

With `COc1ccccc1C#Cc1ccc([C@@H]2[C@@H](C#N)N(C(=O)C3CCCCC3)[C@H]2CO)cc1`, the compound was classed as inactive.

For the compound `CCSCCc1nnc(NC(=O)Nc2cccc(C(F)(F)F)c2)s1`, the compound was called inactive.

For the compound `N#C[C@H]1N[C@H](CO)[C@@H]1c1ccc(C#Cc2ccccc2F)cc1`, the call was inactive.

As for `C[C@H]1CN([C@@H](C)CO)C(=O)CCCn2nncc2CO[C@@H]1CN(C)C(=O)Nc1ccc(-c2cccs2)cc1`, the compound was called inactive.

Regarding `N#C[C@H]1[C@@H](c2ccc(C3=CCCC3)cc2)[C@@H](CO)N1C(=O)NC1CCCCC1`, the compound was called inactive.

Turning to `N#C[C@@H]1[C@@H](c2ccc(-c3ccccc3F)cc2)[C@@H](CO)N1C(=O)C1CCC1`, the outcome was inactive.

Regarding `C[C@H]1CN([C@@H](C)CO)C(=O)Cc2cc(NC(=O)NC3CCCCC3)ccc2O[C@@H]1CN(C)Cc1ccc(-c2ccccc2)cc1`, the compound was classed as inactive.

In the case of `C[C@H](CO)N1C[C@H](C)[C@H](CN(C)C(=O)Nc2ccc(-c3cccs3)cc2)OCc2cnnn2CCCC1=O`, the compound was called inactive.

Regarding `O=C1/C(=C/c2ccccc2F)SC(=S)N1CC(=O)N1CCCCC1c1cccnc1` (stereo unspecified), the compound was called inactive.

As for `O=C(CN1C(=O)c2ccccc2S1(=O)=O)c1ccc(Cl)cc1Cl`, the outcome was inactive.

Take `CCCn1c(C)cc(C(=O)CN2C(=O)c3ccccc3S2(=O)=O)c1C`: the compound was called inactive.

Consider `N#C[C@@H]1[C@@H](c2ccc(-c3cccc(F)c3)cc2)[C@H](CO)N1C(=O)NC1CCCC1`, for which the call was inactive.

For `COc1cccc(C#Cc2ccc([C@@H]3[C@@H](C#N)N(C(=O)C4CCCC4)[C@@H]3CO)cc2)c1`, the call was inactive.

Regarding `O=C1/C(=C/c2cccc(Br)c2)SC(=S)N1CCC(=O)N(CCO)c1ccccc1`, the result was inactive.

With `COc1cccc(C#Cc2ccc([C@@H]3[C@H](C#N)N(C(=O)c4ccccn4)[C@H]3CO)cc2)c1`, the compound was called inactive.

For `CN(C)CCCN(C(=O)CCOc1ccccc1)c1nc2c(F)cccc2s1`, the compound was called inactive.

In the case of `N#C[C@@H]1[C@@H](c2ccc(C3=CCCCC3)cc2)[C@@H](CO)N1C(=O)NC1CCCCC1`, the outcome was inactive.

Turning to `CCCC#Cc1ccc([C@H]2[C@@H](C#N)N(C(=O)C3CCCCC3)[C@H]2CO)cc1`, the call was inactive.

Turning to `O=C(N1CCCCC1)[C@@]1(CCS(=O)(=O)c2ccccc2)N=C(c2ccc(OCCCO)cc2)O[C@H]1c1ccccc1`, the call was inactive.

Turning to `O=C(CN1C(=O)c2ccccc2S1(=O)=O)c1ccccc1Cl`, the call was inactive.

As to `C[C@H](CO)N1C[C@H](C)[C@@H](CN(C)Cc2ccc(-c3ccccc3)cc2)Oc2ccc(NS(=O)(=O)c3ccccc3)cc2CC1=O`, the outcome was inactive.
